# Measurements as given in PubChem BioAssay (NCATS).
# Inconclusive results are not listed. Entries that show only a call come without a potency. Activity calls are given as the source filed them. The call rests on the fitted dose curve; in most records, active means well fitted inhibition curve with a large enough effect; inconclusive means small, poorly fitted or top-dose-only effect; inactive means flat fitted curve, though single readings scatter.
# System: NIH3T3
# Test: Cytotoxic Profiling of Annotated Libraries Using Quantitative High-Throughput Screening (AID 1296008); further: potency means the concentration at half of the fitted maximal effect
# Conditions: Five cell lines viability, CellTiter-Glo ATP luminescence, 48-72 h; max response: hits give low values
# Outline: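 Cytotoxicity was measured as CellTiter-Glo ATP luminescence, read after 10 min at room temperature. Compound treatment of the cells lasted 48 or 72 hr at 37 degrees Celsius in a qHTS format.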
# Further: nearly all actives have a fitted effect of over 60% in size.
SMILES,max response,outcome,Potency
CCN(CC)C(=O)C1CN2CCc3cc(OC)c(OC)cc3C2CC1OC(C)=O (stereo not given),-5.34% (inactive),–,–
COC(=O)CCCCC(CCSS/C(CCO)=C(\C)N(C=O)Cc1cnc(C)nc1N)SC(C)=O (stereo not given),–,inactive,–
COc1ccc(/C(C)=C/C(=O)O)c(OC)c1,–,inactive,–
OC1(c2ccc(Cl)cc2)CCNCC1,-2.06% (inactive),–,–
COC(=O)C1=CO[C@@H](O)[C@@H]2C(CO)=CC[C@H]12,-14.6% (inactive),–,–
Cc1oc(-c2ccccc2)nc1CCC(=O)c1ccc(CC2SC(=O)NC2=O)cc1 (stereo not given),-0.446% (inactive),–,–
CCN(CC)CC(=O)Oc1ccc(NC(C)=O)cc1,–,inactive,–
CCCCCC[C@@H](CCC)C(=O)O,–,inactive,–
CC(=O)c1ccc(O)c(C(N)=O)c1,–,inactive,–
O=C1NC(=O)/C(=C/c2ccc3c(c2)OC(F)(F)O3)S1,-4.12% (inactive),–,–
COC(=O)/C=C\C(=O)OC,–,inactive,–
N[C@@H](Cn1ccc(=O)c(O)c1)C(=O)O,0.301% (inactive),–,–
COc1cc(OC)nc(O[C@H](C(=O)O)C(OC)(c2ccccc2)c2ccccc2)n1,–,inactive,–
CC(C)N(CCC(=O)c1ccc2ccccc2c1)Cc1ccccc1,–,–,10.3 µM (active)
Cc1nn(-c2ccccc2)c(C)c1/C=N/N1CCN(Cc2ccccc2)CC1,3.85% (inactive),–,–
C[C@H]1C[C@@H]2[C@H]([C@@H](O)C[C@@]3(C)[C@H]2CC[C@]3(O)C(=O)CO)[C@@]2(C)C=CC(=O)C=C12,0.285% (inactive),–,–

# System: HACAT
# Test: qHTS assay to identify novel small-molecules to repurpose for Merkel cell carcinoma treatment (AID 1296009)
# Conditions: MCC and control cell lines, CellTiter-Glo viability, 72 h; at 44.8 µM (top of the series) unless noted
# Outline: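 Cell viability, measured as CellTiter-Glo luminescence, was normalized between DMSO and no-cell wells. The cells had been exposed to 8- or 11-point compound dilutions for 72 hr at 37 degree celsius.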
row,SMILES,outcome
1,Cc1ccc(-c2ccccc2C#N)cc1,inactive
2,COC(=O)/C=C(/C)N,inactive
3,CN1N=C(C(N)=O)CCC1=O,inactive
4,CC(NC(CCc1ccccc1)C(=O)O)C(=O)N1C(=O)N(C)CC1C(=O)O (stereo not given),inactive
5,CN(C)CCN1CCN(c2cccc(Cl)c2)C1=O,inactive
6,Cc1cc(O)c(C)c(C)c1O,inactive
7,COC(=O)c1cc(Cl)ccc1OC,inactive
8,COc1ccc(CCC(C)=O)cc1,inactive
9,CCCC(=O)Nc1ccc(O)c(C(C)=O)c1,inactive
10,Cc1ccc(C(C)OC(=O)C2(C)CCC(C(=O)O)C2(C)C)cc1 (stereo not given),inactive
11,O=C(C1CCCCC1)N1CC(=O)N2CCCc3ccccc3C2C1 (stereo not given),inactive
12,O=C(O)/C=C(\CC(=O)O)C(=O)O,inactive
13,CC(C)(C)C(=O)OCOC(=O)C1N2C(=O)CC2S(=O)(=O)C1(C)C (stereo not given),inactive
14,Cc1c(N)cccc1C(F)(F)F,inactive
15,CC(CC(C#N)(c1ccccc1)C(C)C)N(C)C (stereo not given),inactive
16,CC(C)(C)c1nnc(NS(=O)(=O)c2ccccc2)s1,inactive
17,Oc1ccccc1-c1nnco1,inactive

row,SMILES,outcome
1,NS(=O)(=O)c1ccc(N2CCCCS2(=O)=O)cc1,inactive
2,Cc1ccc2ccc(Cl)cc2n1,inactive
3,Cc1cccc(C)c1NC(=O)c1cc(S(N)(=O)=O)c(Cl)cc1O,inactive
4,CC(=O)OCC(=O)[C@@]1(O)[C@H](OC(C)=O)C[C@H]2[C@@H]3CCC4=CC(=O)C=C[C@]4(C)[C@@]3(F)[C@@H](O)C[C@@]21C,inactive
5,CCN(CC)C(=O)C1CN2CCc3cc(OC)c(OC)cc3C2CC1OC(C)=O (stereo not given),inactive
6,COC(=O)CCCCC(CCSS/C(CCO)=C(\C)N(C=O)Cc1cnc(C)nc1N)SC(C)=O (stereo not given),inactive
7,COc1ccc(/C(C)=C/C(=O)O)c(OC)c1,inactive
8,OC1(c2ccc(Cl)cc2)CCNCC1,inactive
9,Cc1oc(-c2ccccc2)nc1CCC(=O)c1ccc(CC2SC(=O)NC2=O)cc1 (stereo not given),inactive
10,CCN(CC)CC(=O)Oc1ccc(NC(C)=O)cc1,inactive
11,CCCCCC[C@@H](CCC)C(=O)O,inactive
12,CC(=O)c1ccc(O)c(C(N)=O)c1,inactive
13,COC(=O)/C=C\C(=O)OC,inactive
14,N[C@@H](Cn1ccc(=O)c(O)c1)C(=O)O,inactive [at 4.96 µM]
15,COc1cc(OC)nc(O[C@H](C(=O)O)C(OC)(c2ccccc2)c2ccccc2)n1,inactive
16,CC(C)N(CCC(=O)c1ccc2ccccc2c1)Cc1ccccc1,inactive; activator
17,C[C@H]1C[C@@H]2[C@H]([C@@H](O)C[C@@]3(C)[C@H]2CC[C@]3(O)C(=O)CO)[C@@]2(C)C=CC(=O)C=C12,inactive
